# Test results taken from PubChem BioAssay (EPA / NIEHS).
# Records with an inconclusive call do not appear. Activity calls are given as the source filed them. How the source made its calls, unless noted: active means hit-call score of the fitted dose curve at least 0.9, where 1 is the maximum; inconclusive means response in the unintended direction; inactive means score below 0.9.
# Columns and labels:
# [1] = target: Retinoic acid receptor RXR-alpha (Homo sapiens) (UniProt P19793); test: ATG_RXRa_TRANS: Attagene TRANS-FACTORIAL HepG2 Assay for human Retinoid X Receptor alpha (RXRa) (AID 2283012)
# How it was run: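 Measures exogenous chimeric NR-GAL4 activity in transfected HepG2 liver cells after 24 h of dosing. Induced reporter mRNA was detected by RT-PCR with capillary electrophoresis, and gain of signal was analysed against DMSO.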
# [2] = target: human Vitamin D Receptor (VDR), VDR (gene 7421) (UniProt P11473); test: ATG_VDR_TRANS: Attagene TRANS-FACTORIAL HepG2 Assay for human Vitamin D Receptor (VDR) (AID 2283022)
# How it was run: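 Multiplexed TRANS reporter in HepG2; 24 h treatment; reporter mRNA by RT-PCR plus capillary electrophoresis; upregulation scored relative to DMSO.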
# [3] = target: human Retinoid X Receptor beta (RXRb), RXRB (gene 6257) (UniProt P28702); test: ATG_RXRb_TRANS: Attagene TRANS-FACTORIAL HepG2 Assay for human Retinoid X Receptor beta (RXRb) (AID 2283013)
# How it was run: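 Chimeric receptor-Gal4 activity was assessed in transiently transfected human HepG2 cells after 24 h exposure. Transcripts from GAL4-UAS reporters were quantified by fluorescent RT-PCR and capillary electrophoresis, with DMSO as negative control and baseline.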
# [4] = target: human Thyroid Receptor alpha (THRa1), THRA (gene 7067) (UniProt P10827); test: ATG_THRa1_TRANS: Attagene TRANS-FACTORIAL HepG2 Assay for human Thyroid Receptor alpha (THRa1) (AID 2283014)
# How it was run: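 Measured here is mRNA from a GAL4-UAS reporter in transfected HepG2 cells carrying a Gal4-fused receptor, 24 h post-dose. DMSO served as negative control and baseline.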
# [5] = read-out: E-selectin (Homo sapiens) (UniProt P16581); test: BSK_3C_Eselectin: BioMAP Diversity Plus: 3C Assay for Eselectin Biomarker Activity (AID 2283015; active means hit-call score of the fitted dose curve at least 0.9, where 1 is the maximum; inactive means score below 0.9;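 on outcome: cell surface E-selectin protein quantified by ELISA 24 h after dosing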); settings: primary human endothelial cells (HUVEC); actives raise or lower the signal
# How it was run: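 Endpoint derived by bidirectional fitting against DMSO vehicle; signal is ELISA-detected E-selectin from primary HUVEC at 24 h post-dosing, with parallel SRB staining (0.1% SRB, 560 nm) flagging cytotoxicity.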
# [6] = read-out: Interleukin-1 alpha (IL1a), IL1A (gene 3552); test: BSK_BE3C_IL1a: BioMAP Diversity Plus: BE3C Assay for Interleukin-1 alpha (IL1a) Biomarker Activity (AID 2283016; active means hit-call score of the fitted dose curve at least 0.9, where 1 is the maximum; inactive means score below 0.9); settings: primary human bronchial epithelial cells; actives raise or lower the signal
# How it was run: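 Signal from IL-1a ELISA, taken 24 h after chemical dosing of human bronchial epithelial cells, is compared with DMSO as baseline using bidirectional curve fitting.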
# [7] = read-out: Monocyte Chemoattractant Protein-1 (MCP1), CCL2 (gene 6347); test: BSK_4H_MCP1: BioMAP Diversity Plus: 4H Assay for Monocyte Chemoattractant Protein-1 (MCP1) Biomarker Activity (AID 2283018; active means hit-call score of the fitted dose curve at least 0.9, where 1 is the maximum; inactive means score below 0.9); settings: primary human endothelial cells (HUVEC); actives raise or lower the signal
# How it was run: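 Endothelial cells from umbilical vein were treated with test chemical, then after 24 h MCP-1 levels were quantified by ELISA; endpoint values came from bidirectional fitting with DMSO as baseline of activity.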
# [8] = read-out: Human Leukocyte Antigen - DR isotype (HLADR), HLA-DRA (gene 3122); test: BSK_3C_HLADR: BioMAP Diversity Plus: 3C Assay for Human Leukocyte Antigen - DR isotype (HLADR) Biomarker Activity (AID 2283019; active means hit-call score of the fitted dose curve at least 0.9, where 1 is the maximum; inactive means score below 0.9;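 on outcome: ELISA of cell-surface HLA-DR on HUVEC 24 h after dosing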); settings: primary human endothelial cells (HUVEC); actives raise or lower the signal
# How it was run: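 Compound added to primary HUVEC cultures, 24 h incubation, then HLA-DR determined by ELISA; endpoint derived by bidirectional fitting relative to DMSO negative control.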
# [9] = read-out: Interleukin-8 (IL8), CXCL8 (gene 3576); test: BSK_3C_IL8: BioMAP Diversity Plus: 3C Assay for Interleukin-8 (IL8) Biomarker Activity (AID 2283020; active means hit-call score of the fitted dose curve at least 0.9, where 1 is the maximum; inactive means score below 0.9); settings: primary human endothelial cells (HUVEC); actives raise or lower the signal
# How it was run: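 Endothelial primary cells of human umbilical vein origin are dosed with chemical; after 24 h the IL-8 biomarker is measured by ELISA, and concentration–response is fitted in both directions versus DMSO.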
# [10] = read-out: Monokine induced gamma interferon (MIG), CXCL9 (gene 4283); test: BSK_3C_MIG: BioMAP Diversity Plus: 3C Assay for Monokine induced gamma interferon (MIG) Biomarker Activity (AID 2283021; active means hit-call score of the fitted dose curve at least 0.9, where 1 is the maximum; inactive means score below 0.9;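 on AC50: MIG protein level measured by immunoassay in the treated endothelial cultures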); settings: primary human endothelial cells (HUVEC); actives raise or lower the signal
# How it was run: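 Endothelial primary cells (human umbilical vein) are dosed with test chemical in the 3C system. MIG levels are measured by ELISA at 24 h and fitted in both directions relative to DMSO.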
# [11] = BSK_3C_SRB: Viability Assessment in the BioMAP Diversity Plus: 3C Assay (AID 2283023; active means hit-call score of the fitted dose curve at least 0.9, where 1 is the maximum; inactive means score below 0.9;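 further: fitted both ways against DMSO so a hit may be signal rise or drop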); settings: primary human endothelial cells (HUVEC)
# How it was run: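 Overt cytotoxicity is gauged in parallel confluent HUVEC cultures by SRB total-protein staining at the time of biomarker measurement, 24 h after dosing. Gain or loss of signal is fitted versus DMSO.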
# [12] = read-out: Matrix Metallopeptidase 1 (MMP1), MMP1 (gene 4312); test: BSK_BE3C_MMP1: BioMAP Diversity Plus: BE3C Assay for Matrix Metallopeptidase 1 (MMP1) Biomarker Activity (AID 2283024; active means hit-call score of the fitted dose curve at least 0.9, where 1 is the maximum; inactive means score below 0.9); settings: primary human bronchial epithelial cells; actives raise or lower the signal
# How it was run: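 MMP1 signal, measured by ELISA after a 24 h chemical exposure of human primary bronchial epithelial cells, is analysed with bidirectional fitting using DMSO as negative control.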
# [13] = BSK_3C_Vis: BioMAP Diversity Plus: 3C Assay for Morphology Visualization (AID 2283025; active means hit-call score of the fitted dose curve at least 0.9, where 1 is the maximum; inactive means score below 0.9;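 further: fitted both ways so gain or loss versus DMSO counts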); settings: primary human endothelial cells (HUVEC)
# How it was run: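 Morphology read by light microscopy serves as a background control for the multiplexed 3C assay in human umbilical vein endothelial cells, taken 24 h after dosing, with DMSO as the negative control and bidirectional curve fitting.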
# [14] = read-out: Pselectin, SELP (gene 6403); test: BSK_4H_Pselectin: BioMAP Diversity Plus: 4H Assay for Pselectin Biomarker Activity (AID 2283026; active means hit-call score of the fitted dose curve at least 0.9, where 1 is the maximum; inactive means score below 0.9); settings: primary human endothelial cells (HUVEC); actives raise or lower the signal
# How it was run: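 Endothelial primary cells (human umbilical vein) are dosed, incubated 24 h, and assayed for surface P-selectin by ELISA; responses in either direction are fitted relative to the DMSO negative control.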
# [15] = BSK_BE3C_SRB: Viability Assessment in the BioMAP Diversity Plus: BE3C Assay (AID 2283028; active means hit-call score of the fitted dose curve at least 0.9, where 1 is the maximum; inactive means score below 0.9); settings: primary human bronchial epithelial cells
# How it was run: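 SRB total-protein staining (0.1%, after TCA fixation) of chemically dosed human bronchial epithelial primary cells at 24 h; DMSO serves as the negative control for bidirectional curve fitting.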
# [16] = read-out: Thrombomodulin, THBD (gene 7056); test: BSK_3C_Thrombomodulin: BioMAP Diversity Plus: 3C Assay for Thrombomodulin Biomarker Activity (AID 2283029; active means hit-call score of the fitted dose curve at least 0.9, where 1 is the maximum; inactive means score below 0.9); settings: primary human endothelial cells (HUVEC); actives raise or lower the signal
# How it was run: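 Endothelial cells from umbilical vein are dosed with test chemical and incubated 24 h. Thrombomodulin is then quantified by ELISA, with DMSO serving as negative control and activity baseline.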
# [17] = read-out: Urokinase-type plasminogen activator receptor (uPAR), PLAUR (gene 5329); test: BSK_4H_uPAR: BioMAP Diversity Plus: 4H Assay for Urokinase-type plasminogen activator receptor (uPAR) Biomarker Activity (AID 2283030; active means hit-call score of the fitted dose curve at least 0.9, where 1 is the maximum; inactive means score below 0.9); settings: primary human endothelial cells (HUVEC); actives raise or lower the signal
# How it was run: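 Endpoint derived via bidirectional curve fitting against DMSO baseline; readout was ELISA detection of uPAR on umbilical vein endothelial cells at 24 h post-treatment, with SRB-stained parallel cultures assessing cytotoxicity.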
# Chain of Retinoic acid receptor RXR-alpha (Homo sapiens) (P19793 whole entry, looked up, the tested form may be a part): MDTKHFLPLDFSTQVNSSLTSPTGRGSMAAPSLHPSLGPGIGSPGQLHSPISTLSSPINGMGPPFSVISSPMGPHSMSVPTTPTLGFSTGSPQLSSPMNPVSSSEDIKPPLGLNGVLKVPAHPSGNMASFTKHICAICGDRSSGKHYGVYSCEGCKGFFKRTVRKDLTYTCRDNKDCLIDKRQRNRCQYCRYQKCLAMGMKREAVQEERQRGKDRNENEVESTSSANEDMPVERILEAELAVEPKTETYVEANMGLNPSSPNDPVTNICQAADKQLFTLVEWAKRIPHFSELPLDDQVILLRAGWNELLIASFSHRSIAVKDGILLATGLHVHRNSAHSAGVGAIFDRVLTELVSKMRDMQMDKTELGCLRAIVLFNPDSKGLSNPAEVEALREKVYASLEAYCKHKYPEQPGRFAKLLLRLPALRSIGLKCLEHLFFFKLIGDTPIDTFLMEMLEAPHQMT
# Chain of human Retinoid X Receptor beta (RXRb), RXRB (gene 6257) (P28702 whole entry, looked up, the tested form may be a part): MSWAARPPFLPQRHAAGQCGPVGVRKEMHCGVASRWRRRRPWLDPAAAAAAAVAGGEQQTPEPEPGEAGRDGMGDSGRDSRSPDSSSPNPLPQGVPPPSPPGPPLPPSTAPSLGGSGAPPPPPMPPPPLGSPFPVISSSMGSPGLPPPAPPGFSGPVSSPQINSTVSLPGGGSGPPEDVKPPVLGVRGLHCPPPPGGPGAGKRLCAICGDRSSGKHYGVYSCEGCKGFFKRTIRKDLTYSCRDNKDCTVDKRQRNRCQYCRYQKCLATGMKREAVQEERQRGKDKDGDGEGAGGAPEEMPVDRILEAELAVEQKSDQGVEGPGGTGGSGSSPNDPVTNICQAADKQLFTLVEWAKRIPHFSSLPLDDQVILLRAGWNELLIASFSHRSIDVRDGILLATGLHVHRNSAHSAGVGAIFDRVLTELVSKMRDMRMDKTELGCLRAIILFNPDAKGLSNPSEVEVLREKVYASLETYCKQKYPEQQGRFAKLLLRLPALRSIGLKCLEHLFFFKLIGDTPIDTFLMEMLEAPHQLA
# Chain of human Thyroid Receptor alpha (THRa1), THRA (gene 7067) (P10827 whole entry, looked up, the tested form may be a part): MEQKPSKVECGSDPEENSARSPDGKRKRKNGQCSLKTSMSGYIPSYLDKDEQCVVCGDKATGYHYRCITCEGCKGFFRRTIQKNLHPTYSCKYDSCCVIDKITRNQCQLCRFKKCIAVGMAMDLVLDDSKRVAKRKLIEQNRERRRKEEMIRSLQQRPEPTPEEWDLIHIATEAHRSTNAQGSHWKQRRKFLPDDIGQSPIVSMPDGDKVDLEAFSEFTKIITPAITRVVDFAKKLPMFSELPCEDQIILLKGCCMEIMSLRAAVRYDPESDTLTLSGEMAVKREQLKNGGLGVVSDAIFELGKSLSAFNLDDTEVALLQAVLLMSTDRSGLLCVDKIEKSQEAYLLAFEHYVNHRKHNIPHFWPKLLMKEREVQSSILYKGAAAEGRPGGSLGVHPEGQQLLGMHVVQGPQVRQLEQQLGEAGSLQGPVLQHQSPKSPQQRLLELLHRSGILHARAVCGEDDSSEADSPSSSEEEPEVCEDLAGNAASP
# Chain of human Vitamin D Receptor (VDR), VDR (gene 7421) (P11473 whole entry, looked up): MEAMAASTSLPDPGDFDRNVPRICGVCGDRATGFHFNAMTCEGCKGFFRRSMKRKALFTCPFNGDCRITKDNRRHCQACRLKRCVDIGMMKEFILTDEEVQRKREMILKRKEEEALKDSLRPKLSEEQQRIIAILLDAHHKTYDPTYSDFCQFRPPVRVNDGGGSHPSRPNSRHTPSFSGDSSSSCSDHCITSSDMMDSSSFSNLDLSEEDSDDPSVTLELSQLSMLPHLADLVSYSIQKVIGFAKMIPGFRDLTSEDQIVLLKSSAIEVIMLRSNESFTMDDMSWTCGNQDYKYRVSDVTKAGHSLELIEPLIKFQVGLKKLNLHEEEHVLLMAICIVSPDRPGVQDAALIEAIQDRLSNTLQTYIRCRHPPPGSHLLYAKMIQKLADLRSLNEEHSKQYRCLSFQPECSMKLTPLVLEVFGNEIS
# Chain of E-selectin (Homo sapiens) (P16581 whole entry, looked up): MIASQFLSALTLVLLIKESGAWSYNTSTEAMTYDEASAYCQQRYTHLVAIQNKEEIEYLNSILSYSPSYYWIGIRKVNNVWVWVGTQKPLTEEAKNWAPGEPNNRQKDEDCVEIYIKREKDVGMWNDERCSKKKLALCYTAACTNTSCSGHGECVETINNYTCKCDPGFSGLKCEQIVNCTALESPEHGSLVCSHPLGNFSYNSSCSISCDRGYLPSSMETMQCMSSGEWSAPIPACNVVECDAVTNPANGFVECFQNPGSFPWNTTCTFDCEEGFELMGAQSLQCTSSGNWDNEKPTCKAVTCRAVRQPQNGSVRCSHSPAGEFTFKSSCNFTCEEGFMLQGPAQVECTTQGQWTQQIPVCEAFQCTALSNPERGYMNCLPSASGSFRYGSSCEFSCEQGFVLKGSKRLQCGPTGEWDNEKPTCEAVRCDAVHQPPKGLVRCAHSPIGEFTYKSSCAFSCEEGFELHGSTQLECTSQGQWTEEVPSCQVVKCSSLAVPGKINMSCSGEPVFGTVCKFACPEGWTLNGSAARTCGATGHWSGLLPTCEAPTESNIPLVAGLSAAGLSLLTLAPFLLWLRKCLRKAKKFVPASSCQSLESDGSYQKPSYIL
smiles,measurement,setting,value
CCCCCc1ccco1,outcome,[1],inactive
same,outcome,[2],inactive
CCC1(C)NC(=O)NC1=O (configuration not stated),outcome,[1],inactive
same,outcome,[2],inactive
CCCC(C)C(O)CC (configuration not stated),outcome,[1],inactive
same,outcome,[2],inactive
N[C@@H](Cc1cc(I)c(Oc2cc(I)c(O)c(I)c2)c(I)c1)C(=O)O,outcome,[1],inactive
same,outcome,[2],inactive
CCCCCCCCCCCCS(=O)(=O)Cl,outcome,[3],inactive
OCCOCCN1CCN(C2=Nc3ccccc3Sc3ccccc32)CC1,outcome,[1],inactive
same,outcome,[2],inactive
CCCCCCC(C)(C)S,outcome,[3],inactive
CCc1cc(C(C)(C)C)c(O)c(C(C)(C)C)c1,AC50,[1],11.3 µM (active)
same,outcome,[2],inactive
O=C(O)COCC(=O)O,outcome,[3],inactive
same,outcome,[4],inactive
same,outcome,[2],inactive
CCCCCCCCC=CCCCCCCCC1=NCCN1CCO,outcome,[3],inactive
same,outcome,[4],inactive
same,outcome,[2],inactive
C1CCOC1,outcome,[1],inactive
same,outcome,[2],inactive
ClC(c1ccccc1)(c1ccccc1)c1ccccc1,outcome,[1],inactive
same,outcome,[2],inactive
CC(C)CCCCCCc1ccc(OCCOCCO)cc1,outcome,[3],inactive
CC(C)(N=C=O)c1cccc(C(C)(C)N=C=O)c1,outcome,[1],inactive
same,outcome,[5],inactive
same,outcome,[6],inactive
same,outcome,[7],inactive
same,outcome,[8],inactive
same,outcome,[9],inactive
same,outcome,[10],inactive
same,outcome,[11],inactive
same,outcome,[12],inactive
same,outcome,[13],inactive
same,outcome,[14],inactive
same,outcome,[15],inactive
same,outcome,[16],inactive
same,outcome,[17],inactive
CCCC[O][Al]([O]CCCC)[O]CCCC,outcome,[1],inactive
same,outcome,[2],inactive
CC(=O)c1c(C)c([N+](=O)[O-])c(C(C)(C)C)c([N+](=O)[O-])c1C,AC50,[1],6.93 µM (active)
same,outcome,[5],inactive
same,outcome,[6],inactive
same,outcome,[7],inactive
same,outcome,[8],inactive
same,outcome,[9],inactive
same,outcome,[10],inactive
same,outcome,[11],inactive
same,outcome,[12],inactive
same,outcome,[13],inactive
same,outcome,[14],inactive
same,outcome,[15],inactive
same,outcome,[16],inactive
same,outcome,[17],inactive
FC(F)(F)COCC(F)(F)F,outcome,[1],inactive
same,outcome,[2],inactive
O=C1OC(=O)c2c(Br)c(Br)c(Br)c(Br)c21,outcome,[1],inactive
same,outcome,[2],inactive
CCCCC1CCC(O)CC1 (configuration not stated),outcome,[1],inactive
same,outcome,[2],inactive
Cc1cc(S(=O)(=O)O)ccc1N=Nc1c(O)ccc2ccccc12,outcome,[3],inactive
same,outcome,[4],inactive
same,outcome,[2],inactive
CC(=O)C(C)O (configuration not stated),outcome,[1],inactive
same,outcome,[2],inactive
COC(=O)c1ccc([N+](=O)[O-])cc1,outcome,[3],inactive
same,outcome,[4],inactive
Cc1ccc(S(=O)(=O)Oc2ccc(N=Nc3ccc(-c4ccc(N=Nc5c(O)ccc6cc(S(=O)(=O)O)cc(S(=O)(=O)O)c56)c(C)c4)cc3C)cc2)cc1,outcome,[1],inactive
same,outcome,[2],inactive
COC(=O)c1ccc(C)cc1C1=NC(C)(C(C)C)C(=O)N1 (configuration not stated) (tested in a mixture with another compound),outcome,[1],inactive
same,outcome,[2],inactive
CC(=O)Nc1ccc(C(=O)CCl)cc1,outcome,[3],inactive
same,outcome,[4],inactive
same,AC50,[5],7.26 µM (active)
same,AC50,[6],14.9 µM (active)
same,AC50,[7],9.64 µM (active)
same,AC50,[8],5.06 µM (active)
same,AC50,[9],20 µM (active)
same,AC50,[10],10.9 µM (active)
same,outcome,[2],inactive
same,AC50,[11],9.52 µM (active)
same,AC50,[12],13.2 µM (active)
same,AC50,[13],4.8 µM (active)
same,AC50,[14],4.79 µM (active)
same,outcome,[15],inactive
same,outcome,[16],inactive
same,AC50,[17],9.47 µM (active)
CC(C)(C)OC(=O)c1ccc(O)cc1,outcome,[1],inactive
same,outcome,[2],inactive
CCCCCC(=O)CC,outcome,[1],inactive
same,outcome,[2],inactive
COC(=O)c1ccc(OC)cc1,outcome,[1],inactive
same,outcome,[2],inactive
CCCC(C)=O,outcome,[3],inactive
CC=Cc1ccc(OCC)c(O)c1,outcome,[3],inactive
same,outcome,[4],inactive
same,outcome,[5],inactive
same,outcome,[6],inactive
same,outcome,[7],inactive
same,outcome,[8],inactive
same,outcome,[9],inactive
same,outcome,[10],inactive
same,outcome,[2],inactive
same,outcome,[11],inactive
same,outcome,[12],inactive
same,outcome,[13],inactive
same,outcome,[14],inactive
same,outcome,[15],inactive
same,outcome,[16],inactive
same,outcome,[17],inactive
CCc1ccc(O)c(OC)c1,outcome,[3],inactive
CCc1ccc(O)cc1,outcome,[1],inactive
same,outcome,[2],inactive
Oc1ccc2cc(SSc3ccc4cc(O)ccc4c3)ccc2c1,outcome,[3],inactive
same,outcome,[4],inactive
CC(=O)O[C@@H]1CC2CCC1(C)C2(C)C (some centres not stated),outcome,[1],inactive
same,outcome,[2],inactive
C=C1CC[C@H](O)C/C1=C/C=C1\CCC[C@]2(C)[C@@H]([C@H](C)/C=C/[C@H](C)C(C)C)CC[C@@H]12,outcome,[1],inactive
same,AC50,[2],3.98 µM (active)
CN1CCOCC1,outcome,[1],inactive
same,outcome,[2],inactive
C[N+](C)(C)CCCCCC[N+](C)(C)C,outcome,[3],inactive
same,outcome,[4],inactive
CN(C)c1cccc(O)c1,outcome,[3],inactive
O=Cc1ccccc1S(=O)(=O)O,outcome,[4],inactive
same,outcome,[2],inactive
